Screens (PubChem)
The list is not random: actives were taken first. Their share in the collection is about 7.3%.
NPC1 prom act: activates the NPC1 promoter | Huh7 NPC1 promoter luciferase reporter, 24 h | Potency, µM (doses to about 9.22 µM), for the others: at the top dose activation, hits mostly activators | hit rate 2.4% among 320,000 | AID 485313; further: % of control where 0% means no effect; nearly all actives have a fitted effect of over 60% in size
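Cells: Huh7 expressing luciferase under the NPC1 promoter, 1500/well. Seeded 2 h, compound added, incubated 24 h at 37 °C. Luciferase reagent, 10 min ambient, then luminescence.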
ELG1 genotoxic: inducers of genotoxicity in HEK293T ELG1-luciferase cells | HEK293T ELG1-luciferase reporter, luminescence, 16 h | Potency, µM (top dose mostly 46 µM), for inactives: top-dose activity change, positive = activation, usual class: activators | hit rate 1.3% among 330,000; further: % of control where 0% means no effect; nearly all actives have a fitted effect of over 60% in size
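Step 1: seed 2,000 HEK293T ELG1-luciferase cells per well. Step 2: add compound or DMSO, incubate 16 hr at 37 °C. Step 3: ONE-Glo, 30 min at room temperature, read luminescence.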
SMN2 splice enh: increases expression of the SMN2 splice variant. Potency, µM (titrated, usually from 46.1 µM), for the others: at the top dose activity change, positive = activation, hits mostly activators. HEK293 SMN2-luciferase splicing reporter, luminescence, 30-36 h. hit rate 2.8% among 210,000. AID 1458; further: % of control where 0% means no effect; nearly all actives have a fitted effect of over 55% in size
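qHTS luciferase splicing reporter: luminescence rises when SMN2 exon 7 is included in transfected HEK293 cells. Compound exposure lasted 30-36 h at 37C, with 4.5 mM final sodium butyrate as control, followed by a ONE-Glo read.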
Rab9 prom act: Rab9 promoter activation; hit rate 2.8% among 320,000; Huh7 Rab9 promoter-luciferase reporter, luminescence, 24 h; Potency, µM (series often up to 9.22 µM), for inactives: at the highest dose activation, negative = inhibition, hits mostly activators; further: % of control where 0% means no effect; nearly all actives have a fitted effect of over 60% in size
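Using Huh7 cells stably transfected with Rab9 promoter–luciferase, compounds were incubated 24 h at 37 °C, 5% CO2; luciferase luminescence was read 10 min after reagent addition.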
KinaseGlo FLuc: counter-screen: inhibitors of Kinase-Glo firefly luciferase; Q27757; Kinase-Glo luciferase, ATP luminescence, 8 min; Potency, µM (top dose mostly 38.3 µM), without a hit: at the highest dose activity change, negative = inhibition, hits mostly inhibitors; hit rate 0.28% among 200,000; further: on the % scale 0 is the no-effect control and ±100 the full control effect; nearly all actives have a fitted effect of over 60% in size
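Substrate mix (final 50 mM imidazole pH 7.2, 50 mM KCl, 7 mM MgCl2, 10 uM ATP, 0.01% Tween 20, 0.05% BSA) plus pin-tool compound, then Kinase-Glo detection mix; 8 min ambient, luminescence read.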
FLuc modulator: counter-screen for miR-21 project: firefly luciferase inhibitors or activators; hit rate 6.9% among 360,000; P08659; purified FLuc, Km substrates, luminescence inhibition; Potency, µM (titrated, usually from 57.5 µM), inactives show at the top dose activity change, negative = inhibition, most hits filed as inhibitors; AID 588342;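 further: plate controls were vehicle for no effect and reference inhibitor for full effect; nearly all actives have a fitted effect of over 55% in size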
Target sequence (P08659 whole entry, looked up): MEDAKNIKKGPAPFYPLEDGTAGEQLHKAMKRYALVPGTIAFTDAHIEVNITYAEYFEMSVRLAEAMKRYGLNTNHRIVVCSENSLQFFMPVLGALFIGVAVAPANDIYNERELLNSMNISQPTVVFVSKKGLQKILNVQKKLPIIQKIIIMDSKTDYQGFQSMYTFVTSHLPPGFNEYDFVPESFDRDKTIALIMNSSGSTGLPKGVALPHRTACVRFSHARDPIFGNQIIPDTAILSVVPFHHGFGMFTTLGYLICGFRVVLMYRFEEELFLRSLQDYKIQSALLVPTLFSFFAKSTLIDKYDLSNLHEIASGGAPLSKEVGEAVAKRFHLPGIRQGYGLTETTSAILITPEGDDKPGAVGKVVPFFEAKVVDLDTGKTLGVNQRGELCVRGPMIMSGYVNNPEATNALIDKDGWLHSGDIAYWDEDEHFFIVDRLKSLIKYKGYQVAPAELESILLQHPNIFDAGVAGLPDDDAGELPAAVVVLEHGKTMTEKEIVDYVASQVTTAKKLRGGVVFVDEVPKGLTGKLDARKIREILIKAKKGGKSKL
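Purified P. pyralis luciferase (10nM final) with 10uM D-luciferin and 10uM ATP (Km levels) in 50mM Tris acetate pH 7.5, 10mM Mg acetate, 0.01% Tween-20, 0.05% BSA; qHTS 6-point titration, ~60 µM downward; luminescence read.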
* marks the source's active call; other numbers are inactive results; ? = inconclusive; . = not tested or not shown; [ ] = another dose, or the depositor's remark. The call rests on the fitted dose curve; in most records, active means well fitted curve in the direction sought with a large enough effect; inconclusive means small, poorly fitted or top-dose-only effect, or another doubt; inactive means no such curve, though single readings can be large; an effect the other way counts as inactive or inconclusive. Potency means the concentration at half of the fitted maximal effect.

SMILES | NPC1 prom act | ELG1 genotoxic | SMN2 splice enh | Rab9 prom act | KinaseGlo FLuc | FLuc modulator
COc1cc(NC(=O)c2cc(-c3ccc4c(c3)OCO4)on2)cc(OC)c1OC | -33% | -2% | 3% | -28% | . | 2%
CC(C)(C)CC(=O)Nc1ccc(-c2cn3cccnc3n2)cc1 | 2.8µM* | ? | . | ? | . | 9.5µM*
O=C(Nc1ccc2c(c1)OCCO2)c1cccc(S(=O)(=O)N2CCCCC2)c1 | -2% | 9% | -10% | -6% | -2% | ?
Cc1ccc(S(=O)(=O)n2c(C)nc3ccccc32)cc1 | -6% | 2% | . | 3% | . | 2%
O=C(N/N=C/c1ccccc1)c1[nH]ncc1Br | ? | 15µM* | ? | 3.2µM* | 6.3µM* | 11µM*
O=C(O)[C@@H]1[C@@H](C(=O)O)[C@@]23CCCC2=C2CC[C@@]3(C(=O)O)[C@@]3(C(=O)O)C[C@@]213 | . | . | -7%[9.22 µM] | . | -4%[7.66 µM] | .
COc1ccc2oc3ccc(OC)cc3c(=O)c2c1 | 3.2µM* | ? | ? | 2.8µM* | -9% | 3µM*
CCCN=Cc1sc2ccc(OCC)cc2c1O | ? | 23µM* | 3% | 3.2µM* | -6% | 12µM*
O=C1C=C(N2CCCCCC2)C(=O)N1c1ccc(Cl)cc1 | 1.6µM* | ? | . | 2.2µM* | . | 2.1µM*
CC12CCC(C/C1=N\N=C1\NC(=O)/C(=C\c3ccc(Cl)cc3)S1)C2(C)C (configuration not stated) | 8% | 12% | -30% | 16% | 3% | 6µM*
S[C@@H]1CCCN(Cc2ccccc2)C1 | . | . | 0%[9.22 µM] | . | -1%[7.66 µM] | .
O=C(NN=C1C2CC3CC(C2)CC1C3)c1ccccc1O | -8% | -3% | . | -3% | . | 17µM*
COc1ccc(NC(=O)OC(C)C)cc1 | 2µM* | ? | 11µM* | 2.2µM* | -17% | 12µM*
N/C(=N\OC(=O)c1cccs1)c1ccc(Cl)cc1 | 27% | ? | . | ? | . | 4.8µM*
Cc1cc(C)n2cc(CSc3nc4ccccc4s3)nc2n1 | ? | ? | 11µM* | 3.5µM* | 3% | 21µM*
Cc1ccc(NC(=O)Nc2cccs2)nc1 | 4µM* | ? | ? | 2.2µM* | -5% | 21µM*
O=C(O)c1cccc(SSc2cccc(C(=O)O)c2)c1 | . | . | 21%[9.22 µM] | . | -5%[7.66 µM] | .
CCc1ccc(C2=C(C)C(N3CCC(C(=O)NCCc4ccco4)CC3)=NS2(=O)=O)cc1 | . | . | . | . | . | -1%
Cc1cc(C)c(C(=O)COC(=O)CCn2c(C)csc2=O)cc1C | 16% | 10% | . | ? | . | 4.8µM*
COc1ccc(Nc2ncnc3sccc23)cc1 | ? | 14% | . | ? | . | 24µM*
C/C(=N\Nc1ccc(Cl)c(C(=O)O)c1)c1ccc(N2CCOCC2)cc1 | 27% | ? | . | ? | . | 24µM*
CCc1ccc(CNC(=O)c2ccc(-n3c(C)cc4c3CCC(C)C4)cc2)cc1 (configuration not stated) | . | . | . | . | . | -6%
Cc1cc2[nH]c(=O)c(=O)[nH]c2cc1S(=O)(=O)Nc1ccccc1F | -4% | -7% | . | 7% | . | -4%
Cc1nn2c(=O)cc(COC(=O)c3ccccc3NC(=O)C(C)C)nc2s1 | . | . | . | . | . | -1%
C/C(=C\C(=O)Nc1nccs1)c1ccccc1 | . | . | ? | . | 7% | 9.5µM*
SMILES | NPC1 prom act | ELG1 genotoxic | SMN2 splice enh | Rab9 prom act | KinaseGlo FLuc | FLuc modulator
COc1ccc(-c2csc(NC(=O)c3cccc(N4C(=O)CCC4=O)c3)n2)cc1C | 1% | -6% | . | 0% | . | 11µM*
Cc1nc(-c2ccc(F)cc2)sc1CCNC(=O)c1ccco1 | . | . | . | . | . | -10%
COCC(=O)N1c2nc(-c3ccco3)nn2C2(CCCCC2)[C@@H]2CCCC[C@@H]21 | . | . | . | . | . | -6%
CCC1CCCCN1CCCNC(=O)c1ccc2nc(N3CCC(C)CC3)sc2c1 (configuration not stated) | -13% | 0.16µM* | . | -38% | . | ?
Oc1[nH]c2ccccc2c1/C=N/c1nccs1 | ? | 8% | ? | ? | -7% | 12µM*
CC(C)c1ccc(NC(=O)c2cc3c(=O)oc4ccccc4c3s2)cc1 | . | . | 3% | . | . | -6%
